Shown are actives, neighbours in structure and some others; about 6.6% of the full set was active somewhere.
KB-3-1 tox: qHTS assay for MDR1-selective chemotherapeutics: Primary screen using the parental adenocarcinoma cell KB-3-1 | KB-3-1 viability, CellTiter-Glo ATP luminescence, 72 h | AID 1347075, 2019 | actives 1.4% (n = 400,000) | Potency, µM (top dose mostly 46.1 µM), most hits filed as cytotoxic; further: on the % scale 0 is the no-effect control and ±100 the full control effect; nearly all actives have a fitted effect of over 60% in size
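72 h, 37 °C compound treatment of KB-3-1 parental cells; CellTiter-Glo added, 10 min, luminescence read. Data corrected against DMSO-only plates and normalized before curve fitting.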
HT1080 IDH1KD tx: qHTS for induction of synthetic lethality in tumor cells producing 2HG: qHTS for the HT-1080-IDH1KD cell line; HT-1080 IDH1 knockdown viability, ATP luminescence, 48 h; Potency, µM (series often up to 46.1 µM), for inactives: at the highest dose activity, negative = toxicity, actives largely listed as cytotoxic; actives 2% (n = 360,000);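 further: 0% = DMSO wells and -100% = cell-free medium wells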
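CellTiter-Glo luminescence after 48 h compound exposure at 37 degrees C of IDH1-knockdown HT-1080 cells in 5% FBS RPMI. %Activity scaled between DMSO wells and cell-free media wells, with curves fitted and assigned curve classes.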
HT1080NT lethal: qHTS for induction of synthetic lethality in tumor cells producing 2HG: qHTS for the HT-1080-NT fibrosarcoma cell line. AID 686970, 2013. Potency, µM (doses to about 46.1 µM), for the others: at the top dose activity, negative = less viability, hits mostly cytotoxic. HT-1080-NT fibrosarcoma viability, CellTiter-Glo ATP luminescence, 48 h. actives 1.6% (n = 360,000);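 further: NT is the 2HG producing partner of a matched IDH1 knockdown line; 0% = DMSO-treated cells and -100% = media-only wells without cells; nearly all actives have a fitted effect of over 55% in size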
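HT-1080-NT fibrosarcoma cells (2HG-overproducing), 750 cells/well in RPMI with 5% FBS, dosed after 2 h and incubated 48 h at 37C. CellTiter-Glo luminescence normalized to DMSO and no-cell wells; concentration-response curves fitted and classed.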
TGFb inhibitor: qHTS for Inhibitors of TGF-b; Potency, µM (top dose mostly 46.1 µM), inactives show at the highest dose activity, negative = inhibition, hits mostly inhibitors; actives 1.2% (n = 410,000); HepG2 CAGA-GFP TGF-b/SMAD3 reporter, GFP fluorescence, 18 h; TGF-beta stimulated, 500 pg/mL final; AID 588855, 2011; further: on the % scale 0 is the no-effect control and ±100 the full control effect; nearly all actives have a fitted effect of over 65% in size
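HEPG2 CAGA-GFP cells (1000/well, DMEM with 1% FBS) were pre-incubated 2 h at 37 degrees C, given compound by pin tool, then stimulated with TGF-beta at 500 pg/mL final for 18 h before per-cell GFP fluorescence imaging.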
KB-V1 cytotox: qHTS assay for MDR1-selective chemotherapeutics: Primary screen using the drug-selected MDR subline cells KB-V1 | KB-V1 MDR cells viability, CellTiter-Glo, 72 h | Potency, µM (series often up to 46.1 µM), most hits filed as cytotoxic | actives 3.4% (n = 400,000) | AID 1347076, 2019; further: on the % scale 0 is the no-effect control and ±100 the full control effect; nearly all actives have a fitted effect of over 60% in size
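Compound-treated KB-V1 multidrug-resistant cells, 72 h, 37 degrees C; viability by CellTiter-Glo. Fitted qHTS curves give the values.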
HepG2 viability: qHTS for Inhibitors of TGF-b: Cytotox Counterscreen. HepG2 CAGA-GFP viability, ATP luminescence, 18 h. Potency, µM (highest dose often 46.1 µM), for the others: top-dose activity change, negative = cytotoxicity, most hits filed as cytotoxic. actives 0.76% (n = 410,000). AID 588856, 2011
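CellTiter-Glo luminescence gave cytotoxicity after 18 hours at 37 degrees C. The cells were HepG2 CAGA-GFP in 1% FBS DMEM, stimulated with 500 pg/mL TGF-beta after compound addition. %Activity was normalised to no-cell wells (complete cell-killing) and DMSO (no toxicity), and curves were fitted and classified.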
An asterisk follows results filed as active; i = inactive; u = inconclusive; x = not tested or not shown; ! = not confirmed by another sample. The call rests on the fitted dose curve; in most records, active means well fitted curve in the direction sought with a large enough effect; inconclusive means small, poorly fitted or top-dose-only effect, or another doubt; inactive means no such curve, though single readings can be large; an effect the other way counts as inactive or inconclusive. Potency means the concentration at half of the fitted maximal effect.

SMILES	KB-3-1 tox	HT1080 IDH1KD tx	HT1080NT lethal	TGFb inhibitor	KB-V1 cytotox	HepG2 viability
Oc1ccc(Br)cc1CN1CCN(c2ccccc2)CC1	i	u	10.0%	-25.8%	16.4µM*	-4.2%
C[C@@H]1CNC(=O)c2c(C(=O)Nc3cccc(Cl)c3)ncn21	u	-20.3%	-19.5%	u	u	-7.7%
CN1C(=O)/C(=C/C=C/c2ccco2)C(=O)NC1=S	i	4.0%	5.1%	u	i	-11.1%
CC(C)OC(=O)c1c(N)n(Cc2ccco2)c2nc3ccccc3nc12	i	1.3%	-2.2%	21.3%	i	9.3%
Cc1cccc(-c2nc(CN3C(=O)CN=C(c4ccccc4)c4ccccc43)c(C)o2)c1	i	x	x	u	i	-52.0%
CC(C)CNC(=O)c1c(N)n(Cc2ccc3c(c2)OCO3)c2nc3ccccc3nc12	u	16.4µM*	20.6µM*	15.8µM*	u	-94.3%
COc1cc(C)c(CN2CCN(c3ccccc3)CC2)cc1C	i	-7.7%	-7.3%	-10.9%	13µM*	-24.4%
O=C(O)c1[nH]c(=O)[nH]c(=O)c1F	7.31µM*	u	-12.1%	7.8%	i	11.3%
Cc1ccc(-c2nc(N(C)C3CCN(C)CC3)c3ccccc3n2)cc1	i	15.8µM*	12.6µM*	u	20.6µM*	12.6µM*
CSCCC(c1nnnn1-c1c(C)cccc1C)N1CCC(n2c(=O)[nH]c3ccccc32)CC1 (stereo unspecified)	i	-3.7%	-2.4%	-17.7%	i	-13.3%
CCOC(=O)[C@]12Cc3ccccc3[C@H]1N(C(C)C)C(=O)c1ccccc12	20.6µM*	20.6µM*	u	x	i	x
C[C@H]1CC2C3CC=C4C[C@@H](O)CC[C@]4(C)C3CC[C@]2(C)[C@H]1O (stereo partly specified)	i	4.5%	5.9%	11.8%	18.4µM*	2.3%
Cc1ccc2c(c1)C1C[N+](C)(CC(=O)Nc3ccccc3Cl)CCC1N2C(=O)c1ccccc1Cl (stereo unspecified)	i	10.3%	2.6%	32.4%	u	73.0%
COC(=O)C1=C(c2ccccc2)C[C@@H]2CC[C@H]1N2C(=O)N1CCOCC1	i	1.7%	6.1%	5.8%	i	4.7%
CC(=O)O[C@@H]1/C=C/[C@](C)(O)C[C@@H](C)C/C=C/[C@H]2[C@H](O)C(C)=C(C)[C@H]3[C@H](Cc4ccccc4)NC(=O)[C@@]123	u	u	2.59µM*	7.4%	i	-36.0%
C/C(=N\Nc1ccccc1)c1c(O)n(Cc2ccccc2)c(=O)[nH]c1=O	i	u	u	-1.9%	i	17.0%
CCCOC(=O)c1ccc(-[n+]2c(-c3ccccc3)cc(-c3ccccc3)cc2-c2ccccc2)cc1	16.4µM*	11.6µM*	20.6µM*	u	i	-40.7%
COc1ccc(CCNc2nccn(-c3ccc(C)c(C)c3)c2=O)cc1OC	i	x	x	u	i	-20.9%
CC1CC(C)CN(S(=O)(=O)c2ccc3c(c2)oc(=O)n3CC(=O)N(C)Cc2ccccc2)C1 (stereo unspecified)	i	0.4%	-0.4%	u	i	-27.9%
Cc1cc(C(=O)OCC(=O)Nc2ccc(F)cc2)c(C)n1C1CC1	i	12.3%	-0.8%	5.2%	23.1µM*	-4.7%
O=P(c1ccccc1)(c1ccccc1)N(c1ccccc1)c1ccccc1	i	u	-13.4%	-16.4%	i	-25.3%
Cc1ccc(-n2c(/C=C/c3ccccc3)nc3ccccc3c2=O)cc1C	i	x	x	-6.7%	i	-28.4%
O=C(Nc1ccc2c(c1)OCO2)c1cccn(Cc2ccccc2)c1=O	i	x	x	-18.0%	i	-17.5%
Cc1ccc(CN2C(=O)c3ccccc3Sc3ccc(C(=O)N4CCC5(CC4)OCCO5)cc32)cc1	x	x	x	u	x	-37.0%
COC(=O)C1=C(c2ccc(-c3ccccc3)c(F)c2)C[C@@H]2CC[C@H]1N2C(=O)N1CCC(O)CC1	i	-11.9%	-10.0%	-68.5%	i	-22.9%
SMILES	KB-3-1 tox	HT1080 IDH1KD tx	HT1080NT lethal	TGFb inhibitor	KB-V1 cytotox	HepG2 viability
COC(=O)c1cc(NC(=O)Cn2nc(-c3ccccc3)c3c(c2=O)CCCC3)cc(C(=O)OC)c1	i	x	x	u	i	-12.8%
CSCCC(NC(=O)CCC(=O)OC1CC[C@H]2[C@@H]3CC[C@H]4CC(=O)CC[C@]4(C)[C@H]3CC[C@]12C)C(=O)O (stereo partly specified)	i	10.3%	0.5%	12.5%	i	-3.8%
CC[C@@H](C(=O)[C@@H](C)[C@@H](O)[C@H](C)[C@@H]1O[C@@H]([C@@H](CC)C(=O)O)CC[C@@H]1C)[C@H]1O[C@]2(C=C[C@@H](O)[C@]3(CC[C@@](C)([C@H]4CC[C@](O)(CC)[C@H](C)O4)O3)O2)[C@H](C)C[C@@H]1C	u	2.91µM*	0.517µM*	u	u	-20.1%
Cc1nn(Cc2ccccc2)c(C)c1C(=O)OCC(=O)Nc1ccccc1SCC#N	i	-10.9%	-4.2%	67.7%	7.31µM*	-14.8%
O=C1NC(=O)C(=Cc2ccc(Sc3ccccc3)o2)C(=O)N1	i	13µM*	18.4µM*	-49.3%	u	-185.3%
CCOC(=O)[C@]12Cc3cc(C)ccc3[C@H]1N(CCC(=O)OC)C(=O)c1ccccc12	13µM*	13µM*	16.4µM*	x	4.11µM*	x
COc1cccc(-n2c(SCC(=O)c3ccc(Cl)cc3)nc3c([nH]c4ccccc43)c2=O)c1	i	x	x	u	u	-7.6%
CCc1ccc(NC(=O)c2cccn(Cc3cccc([N+](=O)[O-])c3)c2=O)cc1	u	x	x	-7.4%	i	-23.5%
CCC(=O)N1N=C(c2c(O)n(C)c(=O)n(C)c2=O)CC1c1ccccc1 (stereo unspecified)	20.6µM*	6.51µM*	u	-23.2%	u	4.9%
Cn1c(O)c(C2=NN(C(=O)CCl)C(c3ccccc3)C2)c(=O)n(C)c1=O (stereo unspecified)	i	-12.6%	-7.8%	-14.1%	i	-1.4%
Cc1ccc(-c2cc(C(F)F)n3ncc(C(=O)N4CCc5ccccc5C4)c3n2)cc1	i	9.9%	6.4%	11.2µM*	u	-13.5%
CNC(=O)Oc1ccc(-c2cn3cc(C)ccc3n2)cc1	i	-28.8%	-11.2%	-25.9%	18.4µM*	-61.3%
CCCCOP(=O)(OCCCC)C(Nc1ccc(C(=O)OCC)cc1)c1ccncc1 (stereo unspecified)	i	-10.1%	u	u	i	-25.0%
Cc1ccc(Cl)cc1NC(=O)N(Cc1ccc2c(c1)OCO2)C1CCN(Cc2ccccc2)CC1	i	x	x	u	u	-22.7%

Compound activity deposited in PubChem by National Center for Advancing Translational Sciences (NCATS).
